Luc counter – Counterscreen for Luciferase (Kinase-Glo TM) Inhibition; Kinase-Glo luciferase, ATP luminescence, 8 min; Potency, µM (titrated, usually from 38.3 µM), without a hit: top-dose activity change, negative = inhibition, hits mostly inhibitors; 0.28% of 200,000 active; AID 1379, 2008; further: on the % scale 0 is the no-effect control and ±100 the full control effect; nearly all actives have a fitted effect of over 60% in size
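Luminescence was the read-out, taken after 8-minute incubation at ambient temperature. Luciferase turned over luciferin with 10 uM ATP in imidazole pH 7.2 buffer containing KCl, MgCl2, Tween 20 and BSA.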
Rab9 prom act – qHTS Assay for Rab9 Promoter Activators. Huh7 Rab9 promoter-luciferase reporter, luminescence, 24 h. Potency, µM (highest dose often 9.22 µM), for the others: at the highest dose activation, negative = inhibition, most hits filed as activators. 2.8% of 320,000 active; further: % of control where 0% means no effect; nearly all actives have a fitted effect of over 60% in size
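Rab9 promoter-driven luciferase in stably transfected Huh7 cells; 1500 cells/well rested 2 h, exposed to compound in DMSO for 24 h at 37 °C, 5% CO2. Luminescence read 10 min after adding luciferase reagent at ambient temperature.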
FLuc modulator – qHTS profiling assay for firefly luciferase inhibitor/activator using purifed enzyme and Km concentrations of substrates (counterscreen for miR-21 project); 6.9% of 360,000 active; Potency, µM (series often up to 57.5 µM), without a hit: at the highest dose activity change, negative = inhibition, usual class: inhibitors; Luciferin 4-monooxygenase (Photinus pyralis), P08659; purified FLuc, Km substrates, luminescence inhibition;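 further: plate controls were vehicle for no effect and reference inhibitor for full effect; nearly all actives have a fitted effect of over 55% in size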
Target sequence (P08659 whole entry, looked up): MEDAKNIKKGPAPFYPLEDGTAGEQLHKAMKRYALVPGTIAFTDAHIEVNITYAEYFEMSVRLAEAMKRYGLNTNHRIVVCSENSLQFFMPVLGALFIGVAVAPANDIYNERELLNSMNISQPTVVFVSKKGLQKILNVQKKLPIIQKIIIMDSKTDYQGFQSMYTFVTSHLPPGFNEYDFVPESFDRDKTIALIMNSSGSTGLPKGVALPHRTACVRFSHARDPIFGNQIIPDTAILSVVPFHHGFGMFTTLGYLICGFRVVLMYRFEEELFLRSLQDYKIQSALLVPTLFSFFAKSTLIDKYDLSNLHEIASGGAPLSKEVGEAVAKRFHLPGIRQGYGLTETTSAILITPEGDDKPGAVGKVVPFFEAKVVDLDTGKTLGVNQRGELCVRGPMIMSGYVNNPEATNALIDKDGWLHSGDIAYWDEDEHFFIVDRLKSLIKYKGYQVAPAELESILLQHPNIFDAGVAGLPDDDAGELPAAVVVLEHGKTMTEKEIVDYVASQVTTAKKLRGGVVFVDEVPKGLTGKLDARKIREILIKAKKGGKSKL
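Purified P. pyralis luciferase (10nM final) with 10uM D-luciferin and 10uM ATP (Km levels) in 50mM Tris acetate pH 7.5, 10mM Mg acetate, 0.01% Tween-20, 0.05% BSA; qHTS 6-point titration, ~60 µM downward; luminescence read.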
NPC1 prom act – qHTS Assay for NPC1 Promoter Activators; 2.4% of 320,000 active; Huh7 NPC1 promoter luciferase reporter, 24 h; Potency, µM (top dose mostly 9.22 µM), for the others: at the highest dose activation, most hits filed as activators; further: % of control where 0% means no effect; nearly all actives have a fitted effect of over 60% in size
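NPC1 promoter–luciferase Huh7 cells; 24 h compound; luminescence.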
SMN2 splice up – qHTS Assay for Enhancers of SMN2 Splice Variant Expression; AID 1458, 2008; Potency, µM (top dose mostly 46.1 µM), inactives show at the top dose activity change, positive = activation, actives largely listed as activators; HEK293 SMN2-luciferase splicing reporter, luminescence, 30-36 h; 2.8% of 210,000 active; further: % of control where 0% means no effect; nearly all actives have a fitted effect of over 55% in size
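HEK293 cells carry an SMN2 minigene-luciferase reporter in which exon 7 inclusion puts luciferase in frame. Cells were seeded at 2000 cells/well, attached for 10-12 hours, then exposed to compounds for 30-36 hours at 37C before ONE-Glo luminescence.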
ELG1 genotox – qHTS screen for small molecules that induce genotoxicity in human embryonic kidney (HEK293T) cells expressing luciferase-tagged ELG1; 1.3% of 330,000 active; HEK293T ELG1-luciferase reporter, luminescence, 16 h; Potency, µM (top dose mostly 46 µM), for inactives: top-dose activity change, positive = activation, usual class: activators; further: % of control where 0% means no effect; nearly all actives have a fitted effect of over 60% in size
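16 hr compound incubation (37 °C, 5% CO2) of HEK293T cells carrying luciferase-tagged ELG1; luciferase then measured by ONE-Glo luminescence after 30 min at RT.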
Starred values were filed as active, the others as inactive; ? = inconclusive; . = not tested or not shown; [ ] = dose if it differs, or a comment. Hits are enriched below; roughly 7.5% of the tested compounds scored in any of these assays. The call rests on the fitted dose curve; in most records, active means well fitted curve in the direction sought with a large enough effect; inconclusive means small, poorly fitted or top-dose-only effect, or another doubt; inactive means no such curve, though single readings can be large; an effect the other way counts as inactive or inconclusive. Potency means the concentration at half of the fitted maximal effect.

SMILES | Luc counter | Rab9 prom act | FLuc modulator | NPC1 prom act | SMN2 splice up | ELG1 genotox
CC(C)(C)SCCNC(=O)/C=C/c1ccccc1 | . | ? | 19µM* | ? | . | ?
CC1(C)Cc2ccccc2C(N/N=C/c2ccc([N+](=O)[O-])cc2)=N1 | -1.2% | -1.7% | -5.9% | -2.9% | -21.3% | 4.5%
O=C(CSc1ncccn1)N1CCN(S(=O)(=O)c2ccccc2)CC1 | . | -4.3% | -1.0% | 3.2% | . | 0.1%
Cc1nn(Cc2c(F)c(F)c(F)c(F)c2F)c(C)c1NC(=O)c1cccc(COc2ccc(Cl)cc2)c1 | -2.6% | ? | 12µM* | ? | 17.8µM* | 12.6%
O=C(O)CSc1nc(-c2ccc(Cl)cc2)nc2c1oc1ccccc12 | 0.2% | 0.1% | ? | -1.7% | 12.2% | -2.6%
O=C(Nc1ccc(NC(=O)C2CC2)nc1)c1cnccn1 | -7.0% | 14.4% | -20.7% | 3.2% | ? | ?
CCCc1nc(SCc2cc(=O)c3ccc(C)c(C)c3[nH]2)n[nH]1 | . | . | -4.3% | . | . | .
COc1cccc([C@@H]2Oc3ccc(Br)cc3C(=O)[C@H]2OC(=O)Nc2cc(OC)c(OC)c(OC)c2)c1 | 0.5% | . | . | . | -60.9% | .
Nn1c(SCC(=O)NC2CCCc3ccccc32)nnc1-c1ccc(Cl)cc1Cl (stereo not given) | . | -3.4% | 3.1% | 0.3% | . | 4.8%
CSc1ccccc1NC(=O)c1noc2c1CCC2 | 1.1% | 24.4% | ? | 5.0% | -5.4% | 14.6µM*
Cc1ccc(-n2nc(C)c3c(C(=O)NCCc4ccc(S(N)(=O)=O)cc4)cc(C)nc32)cc1 | . | . | 5.7% | . | . | .
CCOc1cc(/C=C2\SC(=S)N(NC(=O)c3cccnc3)C2=O)ccc1O | -6.3% | -2.0% | 26.9µM* | 0.2% | -1.7% | 0.0%
O=C(CCS(=O)(=O)c1ccc(F)cc1)N1CCOCC1 | . | 25.5% | -17.4% | 19.0% | . | 21.2%
Cc1cc(C(=O)OCC(N)=O)c(C)n1-c1ccccc1 | 1.3% | 17.4% | ? | 15.7% | ? | 15.5%
COC(=O)c1ccc(COc2ccc(C)cc2[N+](=O)[O-])o1 | . | ? | 19µM* | ? | . | -6.9%
Cc1nn(CCCC(=O)Nc2cc(C(F)(F)F)ccc2Cl)c(=O)c2c1sc1ccccc12 | . | . | -2.1% | . | . | .
CCOC(=O)Cc1c(C)nc2c(-c3ccccc3)c(-c3ccccc3)[nH]n2c1=O | 3.4% | 0.3% | -11.8% | 2.2% | 4.47µM* | -3.8%
COc1ccc(-n2nc(-c3ccc(C)cc3)c3cnc4cc(F)c(F)cc4c32)cc1 | . | . | 3.6% | . | -14.3% | .
CCc1ccc(S(=O)(=O)Nc2cccc(-c3ccc(N4CCC(C)CC4)nn3)c2)s1 | . | . | 1.35µM* | . | . | .
OC1CCN(c2c3c(nc4cc(-c5ccc(F)cc5)nn24)CCC3)CC1 | -0.5% | 2.5% | ? | 13.9% | -6.7% | -10.3%
CCOC(=O)N1CCN(Cc2nc3cc(NC(=O)c4ccc(F)cc4)ccc3n2C(C)C)CC1 | . | . | -3.8% | . | . | .
Cc1ccc(NC(=O)c2cnccn2)c(Br)c1 | . | ? | 21.3µM* | ? | . | ?
CCc1sc(C(=O)Nc2nc(-c3ccccn3)cs2)cc1C | . | . | . | . | . | 13.8%
CNc1ncnc2c1cnn2-c1ccc(C)c(C)c1 | . | . | 10.7µM* | . | . | .
Cc1ccc(/C=N/NC(=O)c2c[nH]c3ccccc23)o1 | -3.8% | 26.8% | 23.9µM* | 21.9% | -4.2% | 3.4%
CC(C)(C)C(=O)Nc1ccc(-c2nc3ccccc3c(=O)o2)cc1 | -21.7% | 21.0% | 0.107µM* | 15.2% | . | 5.8%
NS(=O)(=O)c1ccc(CNC(=S)NCc2ccc(F)cc2)cc1 | . | 2.3% | -3.3% | -0.5% | . | 1.1%
Cc1ccccc1/C=N/N1CCN(c2ccccc2)CC1 | 1.1% | 16.7% | 16.9µM* | 21.1% | ? | 16.6%
